According to the supplement of paper PMC10646978:
± gives the standard deviation.

Experiments:
Settings in all cases: modulator concentration 10 µM
[1] = test system: RAW-Dual (murine macrophage reporter line); test: NF-kB reporter (SEAP) activity fold change vs agonist alone; higher = enhanced NF-kB activity
Outline: (§1)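 Overnight stimulation with a PRR agonist followed pre-incubation for 1 hour at 37 °C with compound at 10 μM final. This was done in RAW-Dual murine macrophage reporter cells seeded at 50 000 per well in 384-well plates. NF-κB (SEAP, QUANTI-Blue absorbance at 620 nm) and IRF (Lucia luciferase, QUANTI-Luc luminescence) were read from the supernatant. Each reporter's fold change relative to the mean agonist-only control on the same plate was averaged over replicate plates.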

[2] = test system: RAW-Dual (murine macrophage reporter line); test: IRF reporter (Lucia luciferase) activity fold change vs agonist alone; higher = enhanced IRF activity
Outline: as §1

[3] = test system: RAW-Dual (murine macrophage reporter line); test: viability score (confluency relative to resting cells, overnight) (fraction); higher = more viable, active = viable (0.7 or more)
Outline: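 In 384-well plates, RAW-Dual macrophages received compound at a final 10 μM overnight. Two confluency masks were then made with IncuCyte software from IncuCyte images of all imaged wells. The viability score is defined as confluency relative to resting cells. Passing the cutoff required both masks to lie above 70% of resting cells.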

[4] = agonist: CpG ODN 1826 0.5 ug/mL

Structure (SMILES) | NF-kB reporter [1, 4] | NF-kB reporter ([1]; agonist: LPS 0.1 ug/mL) | NF-kB reporter ([1]; agonist: MPLA […]) | IRF reporter ([2]; agonist: 3'3'-cGAMP 10 ug/mL) | IRF reporter ([2]; agonist: LPS 0.1 ug/mL) | IRF reporter ([2]; agonist: MPLA […]) | viability score [3]
Cc1noc(C)c1CC(=O)N1CCCSCC1CN1CCCC1 (stereo unspecified) | 0.943 ± 0.093 | 1.03 ± 0.083 | 0.906 ± 0.04 | 1.1 ± 0.065 | 1.09 ± 0.11 | 0.972 ± 0.14 | 1 (active)
COc1ccc(CNCCc2c[nH]c3ccccc23)cc1OC | 0.397 ± 0.056 | 0.947 ± 0.12 | 0.808 ± 0.077 | 0.763 ± 0.03 | 1.33 ± 0.26 | 1.34 ± 0.24 | 1.01 (active)
CC12CCC3C(CCC4CC(=O)CCC43C)C1CCC2=O (stereo unspecified) | 1.29 ± 0.32 | 1.03 ± 0.058 | 0.933 ± 0.075 | 1.04 ± 0.044 | 1.23 ± 0.18 | 1.23 ± 0.17 | 0.997 (active)
C#CCOc1ccc(C=C2C(=O)NC(=O)N(c3cc(OC)c(Cl)cc3OC)C2=O)cc1Cl | 1.1 ± 0.1 | 1 ± 0.059 | 0.899 ± 0.056 | 0.952 ± 0.051 | 1.15 ± 0.12 | 0.887 ± 0.055 | 1.01 (active)
COc1cc(CNCCc2ccc(OC)c(OC)c2)cc(OC)c1 | 0.973 ± 0.078 | 0.959 ± 0.14 | 0.989 ± 0.093 | 1.02 ± 0.032 | 1.22 ± 0.13 | 1.45 ± 0.18 | 1.02 (active)
Cc1ccccc1C(=O)Nc1cc(Cl)c([N+](=O)[O-])cc1Cl | 1.05 ± 0.061 | 0.897 ± 0.078 | 0.973 ± 0.029 | 0.997 ± 0.037 | 0.996 ± 0.11 | 0.988 ± 0.21 | 0.998 (active)
CC12CCC3C(CCC4CC(Cl)CCC43C)C1CCC2=O (stereo unspecified) | 0.925 ± 0.074 | 0.921 ± 0.077 | 0.906 ± 0.094 | 0.961 ± 0.11 | 0.953 ± 0.11 | 0.955 ± 0.16 | 1.05 (active)
Cc1ccc(-c2nn(-c3ccccc3)cc2C=C2C(=O)NC(=S)NC2=O)o1 | 1.03 ± 0.3 | 1.01 ± 0.11 | 0.898 ± 0.071 | 0.968 ± 0.057 | 1.27 ± 0.2 | 1.25 ± 0.13 | 1 (active)
Br.NCCc1cc(O)c(O)cc1O | 1.04 ± 0.28 | 0.911 ± 0.073 | 1.14 ± 0.08 | 0.609 ± 0.036 | 1.32 ± 0.24 | 1.19 ± 0.19 | 0.53 (inactive)
Nc1nc(N)nc(NC2CC2)n1 | 1.47 ± 0.063 | 1.15 ± 0.1 | 1.67 ± 0.39 | 0.614 ± 0.064 | 0.992 ± 0.24 | 0.892 ± 0.33 | 0.987 (active)
CCC1(c2ccc(N)cc2)CCC(=O)NC1=O (stereo unspecified) | 1.22 ± 0.091 | 1.04 ± 0.052 | 1.06 ± 0.089 | 1.12 ± 0.26 | 0.913 ± 0.077 | 0.939 ± 0.083 | 0.996 (active)
Cl.Clc1ccc(C(OCCN2CCCCC2)c2ccccc2)cc1 (stereo unspecified) | 0.656 ± 0.26 | 0.756 ± 0.051 | 0.721 ± 0.049 | 0.543 ± 0.023 | 1.25 ± 0.15 | 1.24 ± 0.14 | 0.652 (inactive)
OCC(O)Cc1ccc2c(c1)OCO2 (stereo unspecified) | 1.02 ± 0.096 | 0.831 ± 0.062 | 0.906 ± 0.093 | 0.988 ± 0.031 | 1.37 ± 0.19 | 1.53 ± 0.25 | 0.994 (active)
